From PubChem BioAssay AID1347076 (National Center for Advancing Translational Sciences (NCATS), 2019)
The campaign covered roughly 400,000 compounds. About 13,000 (3.2%) were called active. About 18% were inconclusive and are not listed. Many of the other results were omitted from the sample, so actives are more common in it than they were. Values without a mark were called inactive. Calls follow the shape of the dose curve; as a rule, active = well fitted cell-killing curve with a large enough effect; inconclusive = small, poorly fitted or top-dose-only effect, or effect the other way; inactive = flat fitted curve, though single readings scatter.

Experiment: qHTS assay for MDR1-selective chemotherapeutics: Primary screen using the drug-selected MDR subline cells KB-V1; also: nearly all actives have a fitted effect of over 60% in size
Details: KB-V1 MDR cells viability, CellTiter-Glo, 72 h; series mostly up to 46.1 µM; activity change, negative = cytotoxicity: at the top concentration
In short: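 Luminescent ATP read-out (CellTiter-Glo, 10 min) measures survival of drug-selected KB-V1 MDR cells after 72 h, 37 degrees C compound exposure. Medium: phenol-red-free DMEM, 10% FBS. Values from fitted concentration-response curves.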
% is scaled to controls: 0 for no effect and ±100 for the full control effect; potency is read from the fitted curve at half-maximal effect.

Row | Compound | activity change, negative = cytotoxicity | Potency
1 | CC1(C(=O)NS(=O)(=O)c2ccccc2)CCN1C(=O)C/C=C/c1ccccc1 (configuration not stated) | 1.3% | 
2 | C#CCN(C[C@H]1[C@H](OC(=O)NC2CCCC2)[C@H](OC(=O)NC2CCCC2)C[C@H]2C(=O)N(c3ccccc3)C(=O)[C@@H]12)S(=O)(=O)c1ccc(C)cc1 | 11.7% | 
3 | Cc1ccc(S(=O)(=O)N2CC[C@H]3[C@@H](C2)C(=O)C[C@@H](c2ccccc2)N3S(=O)(=O)c2ccc(C)cc2)cc1 | 9.68% | 
4 | O=C1CCCC2=C1[C@@]1(CCC(c3ccccc3)C1)N=C(Nc1nc3ccccc3o1)N2 (some centres not stated) | -23.4% | 
5 | O=C(Cc1ccccc1)NCc1ccc(F)cc1 | 8.39% | 
6 | COc1ccc(Nc2cc(C(=O)NCCCN(C)c3ccccc3)c3ccccc3n2)c(OC)c1 | 3.15% | 
7 | CN(CC(=O)O)S(=O)(=O)c1ccc2oc3ccccc3c2c1 | 10.8% | 
8 | Cc1cccc2cc(CN(Cc3cccs3)C(c3nnnn3C3CCCC3)C(C)C)c(=O)[nH]c12 (configuration not stated) | 9.62% | 
9 | COc1ccc(-c2c(C)cc3oc(=O)cc(-c4ccccc4)c3c2C)cc1F | -36% | 
10 | COc1cc2c(cc1OC)CN(C(=O)c1cc(=O)c3ccccc3o1)CC2 |  | 2.91 µM (active)
11 | CCS(=O)(=O)N1Cc2ccccc2CC1C(=O)Nc1nc2ccc(F)cc2s1 (configuration not stated) |  | 14.6 µM (active)
12 | COC(=O)c1ccc(NCc2cc(O)ccc2O)cc1 | 2.93% | 
13 | COc1ccc(OC)c(C(=O)NC2CCCc3c2cnn3-c2cc(C)cc(C)c2)c1 (configuration not stated) | 1.4% | 
14 | C=CCn1nc(C(=O)OCC)cc1-c1sc(NC(=O)c2ccccc2)nc1C | -21.4% | 
15 | C[C@H](CO)N1C[C@H](C)[C@@H](CN(C)S(=O)(=O)c2ccc(F)cc2)OCc2cnnn2CCCC1=O | 11.7% | 
16 | O=C(NNC1=NCCC1)c1cccc(S(=O)(=O)N2CCCCC2)c1 | 0.111% | 
17 | COC(=O)[C@]12CCCCC=C1N(Cc1ccco1)C(=O)[C@H](CC(=O)NCC1CCCCC1)C2 | 6.39% | 
18 | CCCCNC(=O)CSc1nc2ccc(NC(=O)CSc3nnc(COc4ccccc4C)n3C)cc2s1 | -28.6% | 
19 | CC(Oc1ccc(Br)cc1)C(=O)NCC(c1ccco1)N1CCCCC1 (configuration not stated) |  | 14.6 µM (active)
20 | CCc1ccc(OC2(C)CCN(CCOc3ccc(C)cc3)C2)cc1 (configuration not stated) | -11.1% | 
21 | CN(Cc1cccnc1)C(=O)c1cc(COc2ccc3ncccc3c2)on1 |  | 5.17 µM (active)
22 | CN1CCN(CC(=O)Nc2cccc([N+](=O)[O-])c2)CC1 | -17.3% | 
23 | COc1ccc(CC(=O)Nc2ccc3c(c2)CCC3)cc1S(=O)(=O)N1CCOCC1 | 0% | 
24 | CN(c1ccccc1)S(=O)(=O)c1cc(C(=O)OCC(=O)N2CCN(C(=O)c3ccco3)CC2)ccc1Cl | -22.2% | 
25 | O=C(CSc1nc(C2CC2)nc2ccccc12)Nc1ccc2c(c1)OCCO2 |  | 14.6 µM (active)

Row | Compound | activity change, negative = cytotoxicity | Potency
26 | COc1cccc(OCCOc2cccc(/C=N/n3cnnc3)c2)c1 |  | 18.4 µM (active)
27 | COC(=O)c1c(NC(=O)CN2C(=O)NC(CCc3ccccc3)C2=O)sc2c1CCCCC2 (configuration not stated) | 0.551% | 
28 | S=C(NCc1ccc(Cl)cc1)NC12CC3CC(CC(C3)C1)C2 |  | 16.4 µM (active)
29 | OCCN1CCN(c2ncnc3c2ncn3[C@H]2CN(Cc3ccco3)C[C@@H](CO)O2)CC1 | -0.202% | 
30 | CCNC(=O)CCc1nc(-c2ccc(C)cc2)no1 | 16.3% | 
31 | CCOC(=O)c1c(NC(=O)CSc2nccc(=O)[nH]2)sc(C)c1C | -16.2% | 
32 | CC(C)c1cc(C(=O)N/N=C/C(Br)=C/c2ccccc2)n[nH]1 | -26.2% | 
33 | COc1ccc([C@H]2C[C@@H](n3cc(COC(=O)c4ccccc4)nn3)[C@H](O)CN2C(=O)c2cccs2)cc1 | 9.34% | 
34 | NS(=O)(=O)c1ccc(CNC(=O)c2cc(S(=O)(=O)N3CCOCC3)ccc2N2CCCC2)cc1 | 8% | 
35 | COc1ccc(CNC(=O)C2CCN(C(=O)c3ccccc3)CC2)cc1 | 19% | 
36 | CCOC(=O)C1(CCOc2ccccc2)CCN(Cc2cc(OC)c(O)cc2Cl)CC1 |  | inactive
37 | CCN1C(=O)[C@H]2[C@@H](c3ccc(C(F)(F)F)cc3)N[C@]3(CCCN(Cc4ccc(Br)cc4)C3=O)[C@H]2C1=O | -9.24% | 
38 | COc1cccc(C(=O)Nc2cccnc2)c1OC | 8.39% | 
39 | Cc1ccc(OCC(=O)Nc2ccccc2C(=O)NC2CC2)cc1 |  | 8.2 µM (active)
40 | COc1ccccc1CCNC(=O)c1cnccn1 |  | 16.4 µM (active)
41 | O=C(COc1ccc2c(C(F)(F)F)cc(=O)oc2c1)Nc1ccc2c(c1)OCCO2 | 0% | 
42 | Fc1ccc2[nH]c3c(N4CCSCC4)ncnc3c2c1 |  | 3.26 µM (active)
43 | Clc1cccc(Cc2c(-c3cccc(Cl)c3)nc3ccc(Cl)cn23)c1 | 12% | 
44 | CCn1c(Cc2ccc(OC)cc2)nnc1SCC(=O)Nc1ccc(N2CCOCC2)cc1 | -26.1% | 
45 | O=C(Nc1ccc(NC(=O)c2cccs2)cc1)c1ccc2ccccc2c1 | 1.68% | 
46 | COc1ccc(-c2nc(CN3CCC(C(=O)NCCN(CC(C)C)CC(C)C)CC3)c(C)o2)cc1OC | -0.507% | 
47 | Cc1nn(-c2ccccc2)c(C)c1NC(=O)COc1ccc(Cl)cc1Cl |  | 2.31 µM (active)
48 | Cc1cccc(-n2c(N)c(C(=O)N3CCN(C)CC3)sc2=S)c1 | -2.49% | 
49 | CCOC(=O)C1(S(=O)(=O)c2ccc(Cl)cc2)CCN(Cc2ccccc2)CC1 |  | 20.6 µM (active)
50 | Cc1cccc(N(Cc2ccccc2)C(=O)c2cc(S(=O)(=O)N3CCOCC3)ccc2F)c1 | -12.4% | 

Row | Compound | activity change, negative = cytotoxicity | Potency
51 | O=S(=O)(c1ccc2c(c1)OCCO2)N1CCc2ccccc21 | 0% | 
52 | C[C@H]1CN([C@@H](C)CO)C(=O)CCCn2cc(nn2)CO[C@@H]1CN(C)S(=O)(=O)c1ccc(-n2cccn2)cc1 | 0% | 
53 | COc1ccc(C(=O)Nc2cc(C)ccc2NC(=O)COc2ccccc2)cc1 | -2.79% | 
54 | CCOC(=O)[C@]12CCC=C1N(Cc1ccco1)C(=O)[C@H](CC(=O)N1CCSCC1)C2 | -25.8% | 
55 | CNC(=O)c1ccc(-c2nc(CN3CCc4ccccc43)c(C)o2)cc1 | -20.6% | 
56 | C[C@H]1Cn2cnc(C(=O)N[C@@H](Cc3c[nH]c4ccccc34)C(=O)OC(C)(C)C)c2C(=O)N1 | -0.784% | 
57 | COc1cccc(NC(=O)Nc2ccc(F)cc2)c1 | -8.98% | 
58 | C[C@@H]1CN([C@H](C)CO)C(=O)CCCn2nncc2CO[C@@H]1CN(C)C(=O)OCc1ccccc1 | -11% | 
59 | CCNC(=O)C1(C)CCCN(C(=O)c2ccc3ccccc3n2)C1 (configuration not stated) | 5.07% | 
60 | O=C(COc1ccccc1C(=O)Nc1ccccc1)Nc1cccc(F)c1 | 18.7% | 
61 | Nc1c(C(=O)NCc2ccccc2)nnn1Cc1cccc(Cl)c1 |  | 9.2 µM (active)
62 | CCC(C(=O)NC(C)(C)C)n1c(-c2ccccc2)nc2ccccc21 (configuration not stated) | -16.9% | 
63 | COCCNC(=O)c1cc2c(Br)ccc(Br)c2nc1N | 0% | 
64 | COC(=O)c1sccc1NC(=O)c1csc2c1CCCC2 |  | 14.6 µM (active)
65 | COc1ccc(C2CC(c3cccs3)=NN2C(=O)CCC(=O)O)cc1OC (configuration not stated) | 13.5% | 
66 | Cc1onc(NC(=O)c2ccc([N+](=O)[O-])o2)c1Br | 0% | 
67 | CSc1cccc(NC(=O)CSc2ccccc2)c1 | -4.26% | 
68 | CCc1ccc(C2CC(=O)c3c([nH]c(C(=O)OCc4ccc(C)cc4)c3C)C2)cc1 (configuration not stated) | -2.58% | 
69 | Oc1c(Cl)cc(Cl)c(Cl)c1Cc1c(O)c(Cl)cc(Cl)c1Cl |  | 5.17 µM (active)
70 | CN(C)c1ccc(/C=C/c2sc3ccccc3[n+]2CCCCBr)cc1 | -5.39% | 
71 | CCOCCn1ccc2c(OCC(=O)NCc3ccc(C)cc3)cccc2c1=O | -4.93% | 
72 | COc1cc(OC)c(C(=O)Nc2ccc(N(C)C)cc2)cc1OC | -28.8% | 
73 | COc1ccc(C(=O)Nc2onc3c2CCCC3)cc1 | -22.3% | 
74 | CCOc1ccc(CN(Cc2ccco2)S(=O)(=O)c2ccc(-n3cnnn3)c(OC)c2)cc1 | 0% | 
75 | CNC(=O)c1ccsc1NC(=O)c1ccc(S(=O)(=O)N2CCc3ccccc32)cc1 | 7.33% | 

Row | Compound | activity change, negative = cytotoxicity | Potency
76 | Cc1ccccc1C1=NC(C(F)(F)F)(C(F)(F)F)c2c(n(-c3ccc(F)cc3)c(=O)[nH]c2=O)N1 |  | 14.6 µM (active)
77 | CNC(=S)NNC(=O)c1sccc1OCc1ccccc1 | -21.8% | 
78 | CC(=O)c1c(Nc2ccccc2)sc(C(=O)c2ccccc2)c1C |  | 3.66 µM (active)
79 | Cc1ccc(-c2nc3ccc(Cl)cn3c2Cc2ccccc2)cc1 | 4.25% | 
80 | O=C1NC[C@H](CCCCN2C[C@H](Cc3ccccc3)N(Cc3ccccc3)C(=O)C2=O)N(CCc2ccc(O)cc2)C1=O | 1.62% | 
81 | O=C(NCc1ccccc1)C(c1ccc(F)cc1)N1CCN(C(=O)C2CCCO2)CC1 (configuration not stated) | -9.25% | 
82 | O=C(Nc1nnc([C@H]2C[C@H](O)[C@@H](CO)O2)s1)c1cccc(Cl)c1 | 16.6% | 
83 | COc1cccc(CNC(=O)CCC(=O)N2CC3CCCN3c3ccccc32)c1 (configuration not stated) | 21.6% | 
84 | COc1ccc(C(=O)NCC[N+](C)(C)C)cc1 | 4.17% | 
85 | CN(C)CCN1CCN(c2cc(-c3cccc(Cl)c3)nc3ccnn23)CC1 | 7.25% | 
86 | CCc1nnc(NC(=O)CSc2nnc(Cc3ccccc3)n2-c2ccc(OC)cc2)s1 | 10.7% | 
87 | Oc1cccc(/C=N/Nc2ccc(Cl)nn2)c1O | -22.1% | 
88 | COc1ccccc1N1CCN(C2C(=O)c3ccccc3N2C(C)=O)CC1 (configuration not stated) | 1.8% | 
89 | Cc1ccc(S(=O)(=O)CCC(=O)OCC(=O)N(C)C2CCS(=O)(=O)C2)cc1 (configuration not stated) | -3.87% | 
90 | O=S(=O)(Nc1ccccn1)c1cccc(S(=O)(=O)c2ccc(Cl)cc2)c1 | -22.4% | 
91 | O=C(CSc1ncc(CO)n1Cc1ccc(Cl)cc1)NCc1ccc(F)cc1 | -6.64% | 
92 | CCCCc1c(-c2ccc(Cl)cc2)ncn1CCc1ccccc1OC |  | 13 µM (active)
93 | Cc1ccc(NC(=O)COC(=O)CN2CCSC2=O)cc1F | 23.3% | 
94 | C/C(=N\Nc1ncc(Cl)cc1Cl)c1ccc(S(=O)(=O)NCc2ccco2)cc1 |  | 2.06 µM (active)
95 | CN(CC(=O)NCCc1ccccn1)S(=O)(=O)c1ccc(Cl)cc1 | -26.4% | 
96 | Cc1ccc(S(=O)(=O)c2cn(Cc3ccccc3)c3cc(N4CCCC4)c(F)cc3c2=O)c(C)c1 | -14.3% | 
97 | O=S1(=O)CC(N2CCC(Cc3ccccc3)CC2)CN1Cc1ccccc1 (configuration not stated) | 4.54% | 
